Screens: PubChem BioAssay, Broad Institute
aSyn 5UTR act – Activators via SNCA 5'UTR binding, MLPCN. alpha-synuclein 5'UTR reporter, activators screen. activity score, % (tested at 7.5 µM), hits read low. 7.1% of 300,000 active. AID 1814; in the data active = activity score below about -60%
A number is an active result. Only a sample is shown.

Screening Cc1ccc(N(C)/N=C/c2ccc(Cl)cc2Cl)nn1 returned aSyn 5UTR act -92.
Screening O=C1C=C(c2ccccc2)C[C@H](c2cccs2)[C@H]1n1nnc([N+](=O)[O-])n1 returned aSyn 5UTR act inactive.
`COc1ccc(N(C(=O)c2ccco2)S(=O)(=O)c2cc(OC)ccc2OC)cc1` gave aSyn 5UTR act -112.9.
Screening c1ccc(CCNc2nc(-c3cccnc3)cs2)cc1 returned aSyn 5UTR act -129.
Screening Cc1cc(C)n2nc(-c3ccc(Cl)cc3)cc2n1 returned aSyn 5UTR act -129.
c1ccc(-c2ccc3sccc3n2)cc1 was read as aSyn 5UTR act -173.4.
`COc1ccccc1/C=C/c1nc(C#N)c(N(C)C)o1` gave aSyn 5UTR act -196.
For Nc1c(C(=O)c2ccccc2)sc2nsc(SCCN3CCCC3)c12 the results were aSyn 5UTR act -87.0.
For COc1cccc(NC(=O)c2nnn(Cc3ccc(Br)cc3F)c2N)c1 the results were aSyn 5UTR act -80.
CCn1c2ccccc2c2cc(CNCc3ccc(OC)cc3OC)ccc21 was read as aSyn 5UTR act inactive.
`O=C(Nc1ccnc(-c2cccnc2)n1)c1ccc(Cl)c(Cl)c1` gave aSyn 5UTR act -63.
c1ccc(OCc2nc(-c3ccccc3)no2)cc1 was read as aSyn 5UTR act -202.0.
For OCc1ccc(O)c2ncccc12 the results were aSyn 5UTR act inactive.
For COc1cccc(C(=O)Nc2ccc3[nH]ncc3c2)c1 the results were aSyn 5UTR act -75.8.
For O=C(N=C1SCC(=O)N1c1ccccc1Cl)c1ccco1 the results were aSyn 5UTR act -174.
O=C(NC1CCCCC1)c1ccc2c(c1)OCO2 was read as aSyn 5UTR act -93.
O=C(Nc1ccc(N2CCCC2)c(Cl)c1)c1cccs1 was read as aSyn 5UTR act -114.
For CCCCOc1ccccc1C1CC(=O)NC2=C1C(=O)CCC2 (configuration not stated) the results were aSyn 5UTR act inactive.
`O=[N+]([O-])c1cccc(N/N=C/c2cccc3ccccc23)c1` gave aSyn 5UTR act -91.
`CN(c1cccc(NC(=O)Nc2cccc(Cl)c2)c1)S(C)(=O)=O` gave aSyn 5UTR act -91.6.
`COC(=O)c1ccc(OCCOc2ccccc2)cc1` gave aSyn 5UTR act -131.2.
For CC(C)(C)NC(=O)CN(C(=O)CNS(=O)(=O)c1ccccc1)c1ccc2c(c1)OCCO2 the results were aSyn 5UTR act -86.
`CC(=O)N1N=C(c2ccc(C)cc2)OC1c1ccc(Br)cc1` (configuration not stated) gave aSyn 5UTR act -174.4.
For Cc1ccc(C(=O)c2coc3ccc(O)c(Cl)c23)cc1 the results were aSyn 5UTR act -163.
C=C1CCC2[C@](C)(CO)[C@H](O)CC[C@@]2(C)[C@@H]1C/C=C1\C(=O)OC[C@H]1O (some centres not stated) was read as aSyn 5UTR act -151.1.
Screening COC(=O)C(Cc1ccc(OC(=O)c2ccc(Cl)cc2)cc1)N1Cc2ccccc2C1=O (configuration not stated) returned aSyn 5UTR act -124.
`Cc1nc2ccc(NC(=O)NCCCO)cc2s1` gave aSyn 5UTR act -63.7.
COC(=O)C1C(=O)c2c([nH]c(C(=O)OC3CCCC3C)c2C)CC1C (configuration not stated) was read as aSyn 5UTR act -168.2.
`COc1cccc(-c2cc(C(=O)NCc3cccs3)no2)c1` gave aSyn 5UTR act -156.
`Cc1ccc(-c2csc(NC(=O)C[n+]3cc(-c4ccccc4)n4c3CCC4)n2)cc1` gave aSyn 5UTR act -117.
`CCC(C)c1ccc(NC(=O)c2[nH]c(C)c(C(C)=O)c2C)cc1` (configuration not stated) gave aSyn 5UTR act -148.8.
`CN(C)S(=O)(=O)c1ccc(NC(=O)c2cc3ccccc3o2)cc1` gave aSyn 5UTR act -110.
For CCOc1ccc2nc(N3CCCC(C(=O)NCCCN4CCCCC4)C3)sc2c1 (configuration not stated) the results were aSyn 5UTR act -86.
`O=C(NCCCn1ccnc1)Nc1ccc2c(c1)OCO2` gave aSyn 5UTR act -106.7.
For O=C(NCc1ccco1)c1ccc2ccccc2c1 the results were aSyn 5UTR act -64.
For Cc1ccc(NC(=O)Nc2ccnc(-c3cccnc3)n2)cc1 the results were aSyn 5UTR act inactive.
For Cc1ccc(C)c(Cn2c(O)c(N=NC(=S)Nc3ccccc3F)c3ccccc32)c1 the results were aSyn 5UTR act inactive.
CCc1ccc(OCC(=O)Nc2ccncc2)c(Br)c1 was read as aSyn 5UTR act -441.9.
Screening Cc1ccc(/C=C/C(=O)c2ccc(O)cc2)cc1 returned aSyn 5UTR act -309.3.
For O=C(Nc1ccc(N2CCCCC2)cc1)c1ccc2ccccc2n1 the results were aSyn 5UTR act -173.5.
`COc1ccc(NC(=O)c2ccc3ccccc3n2)cc1S(=O)(=O)N1CCCCC1` gave aSyn 5UTR act -122.2.
`COc1ccc2oc(=O)c(-c3nc4ccccc4o3)cc2c1` gave aSyn 5UTR act -184.3.
For O=c1c(Br)c(NCc2ccccc2)cnn1-c1ccc(F)cc1 the results were aSyn 5UTR act -68.
Screening c1ccc(-c2nnc(-c3ccncc3)nc2-c2ccccc2)cc1 returned aSyn 5UTR act -105.1.
Screening CC(=O)Nc1ccc2nc(-c3ccc(Br)o3)[nH]c2c1 returned aSyn 5UTR act -127.
Screening CCOc1ccccc1CNC(=O)c1cc2oc3ccccc3c2n1CC returned aSyn 5UTR act inactive.
For O=C(COc1ccccc1)Nc1nccs1 the results were aSyn 5UTR act -99.9.
Screening O=C(c1cc(COc2ccc(F)cc2F)on1)N1C[C@H]2CC[C@H]1C2 returned aSyn 5UTR act -98.5.
For O=[N+]([O-])c1ccc(/C=N/Nc2ccc3ccccc3c2)o1 the results were aSyn 5UTR act -104.0.
`CC(=O)c1c(C)[nH]c(C(=O)OCc2cccc(C)c2)c1C` gave aSyn 5UTR act -89.6.
COc1ccc(N2CCCC2)c(NC(=O)c2ccc([N+](=O)[O-])o2)c1 was read as aSyn 5UTR act -70.2.
Screening CCCc1ccc(OC(=O)c2ccc(O)cc2Cl)cc1 returned aSyn 5UTR act -62.6.
Screening COc1ccc2c(c1OC)CN1CCc3cc4c(cc3[C@@H]1[C@@H]2O)OCO4 returned aSyn 5UTR act -69.1.
For O=C(Cc1cccs1)N/N=C/C=C/c1ccccc1[N+](=O)[O-] the results were aSyn 5UTR act -99.
COc1ccc2c(c1)C1OCCC1C(c1ccco1)N2 (configuration not stated) was read as aSyn 5UTR act -76.5.
`Cc1ccc(/C=N/NC(=O)c2ccc3ccccc3c2)s1` gave aSyn 5UTR act -132.
Screening COc1ccc(-c2cc3nc(C)n(N)c(=O)c3s2)cc1 returned aSyn 5UTR act inactive.
Screening CN(C)/C=N/C(=S)Nc1ccc(Cl)c(Cl)c1 returned aSyn 5UTR act -66.1.
For Cc1ccc(NC2=C/C(=N/S(=O)(=O)c3cccs3)c3ccccc3C2=O)cc1C the results were aSyn 5UTR act -155.4.
Screening Cc1ccnc(NC(=O)C2COc3ccccc3O2)c1 (configuration not stated) returned aSyn 5UTR act -97.
For O=C(NCc1ccccc1)C(=O)NCC1COc2ccccc2O1 (configuration not stated) the results were aSyn 5UTR act -145.
`CCOC(=O)C(C(=O)OCC)C1N=C(N)N=C2Oc3ccccc3N21` (configuration not stated) gave aSyn 5UTR act -163.
Screening CN1CCN(c2ccc(NC(=O)Cc3ccccc3)cc2)CC1 returned aSyn 5UTR act -68.
Cc1ccc(C(=O)Nc2ccc3c(c2)nc(CCNC(=O)c2ccco2)n3C)cc1 was read as aSyn 5UTR act -103.9.
